According to PubChem BioAssay (NCATS):
Records with an inconclusive call do not appear. Active and inactive are the calls of the source. Calls come from the whole dose curve; as a rule, active = well fitted curve in the direction sought with a large enough effect; inconclusive = small, poorly fitted or top-dose-only effect, or another doubt; inactive = no such curve, though single readings can be large; an effect the other way counts as inactive or inconclusive.

Assays:
[1] = P-glycoprotein substrates identified in KB-3-1 adenocarcinoma cell line, qHTS therapeutic library screen (AID 1346986); note: nearly all actives have a fitted effect of over 60% in size
Procedure, shortened: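 Dose-response cytotoxicity, KB-3-1 vs P-gp-high KB-8-5-11, no colchicine in assay medium. Read: CellTiter-Glo at 72 h.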

[2] = P-glycoprotein substrates identified in KB-8-5-11 adenocarcinoma cell line, qHTS therapeutic library screen (AID 1346987); note: nearly all actives have a fitted effect of over 65% in size; for activity change, negative = cytotoxicity: series mostly up to about 44 µM; % is set by controls: 0 for no effect and ±100 for the full control effect
Procedure, shortened: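 Human cervical adenocarcinoma KB-8-5-11 cells, selected in colchicine to over-express P-gp and assayed without it, were exposed for 72 h to titrated compounds. An ATP-based luminescent viability signal gave AC50.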

[3] = test system: Zika virus NS2B-NS3 protease (unlinked complex); experiment: Primary screen GU Rhodamine qHTS for Zika virus inhibitors: Unlinked NS2B-NS3 protease assay (AID 1347159); note: % is set by controls: 0 for no effect and ±100 for the full control effect; nearly all actives have a fitted effect of over 60% in size
Procedure, shortened: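 Enzyme 25 nM in Tris-HCl pH 8.0 + 0.01% Tween 20; compounds up to 114 microM, 15 min RT dark; + Rhod110 substrate 1.5 microM; read t0 and 15 min; delta fluorescence → % inhibition → 4-parameter Hill fit.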

[4] = test system: Zika virus NS2B-NS3 protease (linked construct); experiment: Primary screen NINDS Rhodamine qHTS for Zika virus inhibitors (AID 1347160); note: nearly all actives have a fitted effect of over 55% in size; for activity change, negative = inhibition: % is set by controls: 0 for no effect and ±100 for the full control effect
Procedure, shortened: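 Enzyme (25 nM, linked NS2B-NS3) was preincubated 15 min with compound in 10 mM Tris-HCl pH 8.0, 0.01% Tween 20. Rhodamine110 substrate (1.5 microM) was then added and fluorescence read at start and after 15 min.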

COc1ccnc(CCc2nc3ncccc3[nH]2)c1
inactive: Potency [1] | Potency [2] | Potency [3] | Potency [4]

CCC(=O)OCC(=O)[C@@]1(OC(=O)CC)[C@@H](C)C[C@H]2[C@@H]3CCC4=CC(=O)C=C[C@]4(C)[C@@]3(F)[C@@H](O)C[C@@]21C
inactive: Potency [1] | Potency [2] | Potency [3] | Potency [4]

C=C1CC[C@@]2(OC1)O[C@H]1CC3[C@@H]4CC=C5C[C@@H](O)C[C@@H](O[C@@H]6OC[C@H](O)[C@H](O)[C@H]6O[C@@H]6O[C@@H](C)[C@H](O)[C@@H](O)[C@H]6O)[C@]5(C)C4CC[C@]3(C)[C@H]1[C@@H]2C (stereo not given in full)
inactive: Potency [1] | Potency [2] | Potency [3] | Potency [4]

C[C@@H]1O[C@@H](O[C@H]2[C@H](OC(=O)[C@]34CCC(C)(C)C[C@H]3C3=CCC5[C@@]6(C)C[C@@H](O)[C@@H](O[C@@H]7O[C@H](CO)[C@@H](O)[C@H](O)[C@H]7O)[C@@](C)(CO)C6[C@H](O)C[C@@]5(C)[C@]3(C)CC4)OC[C@H](O)[C@@H]2O)[C@H](O)[C@H](O[C@@H]2OC[C@](O)(CO)[C@H]2O)[C@H]1O[C@@H]1OC[C@@H](O)[C@H](O[C@H]2O[C@H](C)[C@@H](O)[C@H](O)[C@@H]2O)[C@H]1O (stereo not given in full)
inactive: outcome [1] inactive [at 9.29 µM] | activity change, negative = cytotoxicity [2] 2.77% [at 9.29 µM] | activity change, negative = inhibition [3] 9.3% [at 19.1 µM] | Potency [4]

CC1=C[C@H](O)[C@H]2C(C)(C)CCC[C@]2(C)[C@@]1(O)CO
inactive: Potency [1] | Potency [2] | Potency [3] | Potency [4]

COc1ccc(-n2[nH]c3c(cnc4ccccc43)c2=O)cc1
inactive: Potency [1] | Potency [2] | Potency [3] | Potency [4]

CN(C)CC(c1ccc(O)cc1)C1(O)CCCCC1 (stereo not given)
inactive: Potency [1] | Potency [2] | Potency [3] | Potency [4]

CC1(C(=O)O)CC[C@]2(C(=O)OC3OC(CO)C(O)C(O)C3O)CC[C@]3(C)C(=CCC4[C@@]5(C)CC[C@H](OC6OCC(O)C(O)C6OC6OC(CO)C(O)C(O)C6O)C(C)(C)C5CC[C@]43C)C2C1 (stereo not given in full)
inactive: outcome [1] inactive [at 9.29 µM] | outcome [2] inactive [at 9.29 µM] | Potency [3] | Potency [4]

CC(C)(O)C(O)C(=O)OCc1ccc(O[C@@H]2O[C@H](CO)[C@@H](O)[C@H](O)[C@H]2O)cc1 (stereo not given in full)
inactive: Potency [1] | Potency [2] | Potency [3] | Potency [4]

O=C(c1ccc(Cl)c([N+](=O)[O-])c1)N1CCN(c2ccccc2F)CC1
inactive: Potency [1] | Potency [2] | Potency [3] | Potency [4]

CC1(C)CC[C@]2(C(=O)O[C@@H]3O[C@H](CO)[C@@H](O)[C@H](O)[C@H]3O)CC[C@]3(C)C(=CCC4[C@@]5(C)CC[C@H](OC6OC(C(=O)O)C(OC7OC(CO)C(O)C(O)C7O)C(O)C6O)C(C)(C)C5CC[C@]43C)C2C1 (stereo not given in full)
inactive: outcome [1] inactive [at 9.29 µM] | activity change, negative = cytotoxicity [2] 9.04% [at 9.29 µM] | Potency [3] | Potency [4]

CC1=CC(=O)C2C(C)(C)CCC[C@]2(C)[C@H]1CC[C@H](C)CC(=O)O (stereo not given in full)
inactive: Potency [1] | Potency [2] | Potency [3] | Potency [4]

CC1(C)CCC2(C(=O)O)C(O)CC3(C)C(=CCC4C5(C)CCC(OC6OC(CO)C(O)C(O)C6OC6OC(CO)C(O)C(O)C6OC6OCC(O)(CO)C6O)C(C)(C)C5CCC43C)C2C1 (stereo not given)
inactive: outcome [1] inactive [at 9.29 µM] | outcome [2] inactive [at 9.29 µM] | Potency [3] | Potency [4]

N#Cc1ccc(C2CCCc3cncn32)cc1 (stereo not given)
inactive: Potency [1] | Potency [2] | Potency [3] | Potency [4]

Cc1occc(=O)c1O[C@@H]1O[C@H](COC(=O)CC(C)(O)CC(=O)O)[C@@H](O)[C@H](O)[C@H]1O (stereo not given in full)
inactive: Potency [1] | Potency [2] | Potency [3] | Potency [4]

OC[C@H]1O[C@@H](OC[C@H]2O[C@@H](OCc3ccccc3)[C@H](O)[C@@H](O)[C@@H]2O)[C@H](O)[C@@H](O)[C@@H]1O
inactive: Potency [1] | Potency [2] | Potency [3] | Potency [4]

CCc1cccc2c3c([nH]c12)[C@@](CC)(CC(=O)O)OCC3
inactive: Potency [1] | Potency [2] | Potency [3] | Potency [4]

FC(F)(F)Oc1ccc(-c2ccc3nnc(C(F)(F)F)n3c2)cc1
inactive: Potency [1] | Potency [2] | Potency [3] | Potency [4]

CC1(C)C=Cc2c(ccc3c2N=C2C(C)(C)[C@@H]4C[C@]56CCCN5C(=O)[C@@]4(C[C@]23O)NC6=O)O1
inactive: Potency [1] | Potency [2] | Potency [3] | Potency [4]

COC(=O)[C@H](Cc1ccc([N+](=O)[O-])cc1)NC(=O)c1cccc2ccccc12
inactive: Potency [1] | Potency [2] | Potency [3] | Potency [4]
